# PubChem BioAssay
# Values joined by “and” are separate entries in the source; they are usually repeats but may differ in a detail not shown here. Equal entries are not always repeated. Active and inactive are the calls of the source.
# Tests used:
# Albumin (Bos taurus) = Albumin (Bos taurus) (UniProt P02769); assay: bovine serum albumin binders on microarray, profiling panel, artefact control for SMM control protein annotation, biochemical, small-molecule microarray, Alexa647 label, 635/667 nm fluorescence (AID 1118); conditions: BSA-A647 binding, fluorescence 635 nm, higher = more signal;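 also: score merges 667 nm emission intensity and signal-to-noise per printed compound spot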
# Albumin (Bos taurus), sequence (P02769 whole entry, looked up): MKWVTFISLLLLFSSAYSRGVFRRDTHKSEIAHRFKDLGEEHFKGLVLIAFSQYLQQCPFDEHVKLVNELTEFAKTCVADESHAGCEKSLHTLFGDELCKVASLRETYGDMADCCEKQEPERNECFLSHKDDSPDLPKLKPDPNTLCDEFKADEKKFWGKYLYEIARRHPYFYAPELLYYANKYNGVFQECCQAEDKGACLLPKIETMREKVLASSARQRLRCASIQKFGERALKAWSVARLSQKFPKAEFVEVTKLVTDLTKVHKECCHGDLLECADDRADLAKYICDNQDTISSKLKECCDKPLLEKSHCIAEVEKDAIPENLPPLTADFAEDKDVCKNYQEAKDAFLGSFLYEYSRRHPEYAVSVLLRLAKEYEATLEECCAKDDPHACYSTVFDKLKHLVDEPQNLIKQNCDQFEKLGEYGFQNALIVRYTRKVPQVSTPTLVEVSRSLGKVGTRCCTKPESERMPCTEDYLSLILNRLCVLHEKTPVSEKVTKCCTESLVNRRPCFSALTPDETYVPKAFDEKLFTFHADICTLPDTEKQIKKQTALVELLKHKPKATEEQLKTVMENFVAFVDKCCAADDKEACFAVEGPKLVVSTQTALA
# [1] = small-molecule microarray binders of probe aXIP, primary screen, biochemical, NeuroSMM set, 635/667 nm fluorescence (AID 1119); conditions: higher = more signal, called active from +8 up or from −8 down;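 also: probe is the protein aXip251-270 applied at 1 µg/mL to compound-printed slides; binding of probe to printed compounds measured as 667 nm fluorescence plus signal to noise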
# [2] = small-molecule binders of probe aNOTCH3, primary screen, biochemical, small-molecule microarray, 635/667 nm fluorescence (AID 1120); conditions: higher = more signal;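 also: probe is a biotin-tagged antibody raised against NOTCH3 rather than NOTCH3 protein; score merges spot fluorescence near 667 nm with spot signal to noise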
# [3] = small-molecule binders of probe aNOTCH2, primary screen, biochemical, small-molecule microarray, 635/667 nm fluorescence (AID 1121); conditions: higher = more signal;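 also: score merges feature fluorescence read at 667 nm with its signal to noise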
# [4] = target: Carbonic anhydrase 2 (Homo sapiens) (UniProt P00918); assay: CAII small-molecule binders, profiling panel, biochemical, small-molecule microarray, Alexa647-labelled CAII (AID 1122); conditions: CAII-A647 binding fluorescence, higher = more signal
# [5] = COS7 lysate on small-molecule microarray, probe aHis, 635 nm (AID 1123); conditions: COS7 cell lysate, fluorescence, higher = more signal;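 also: z-score combines 667nm fluorescence intensity with signal-to-noise per printed compound spot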
# [6] = compound binding in COS7 lysate, probe aLAP1, primary screen, cell lysate, small-molecule microarray (AID 1124); conditions: probe aLAP1, fluorescence, higher = more signal;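 also: lysate comes from COS7 cells expressing LAP1 and is applied at 0.3 µg/mL; score merges spot fluorescence near 667 nm with signal-to-noise over triplicate slides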
# Sam68 (KHDRBS1) = assay: Sam68 small-molecule binders, primary screen, biochemical, small-molecule microarray, 635 nm fluorescence (AID 1125); conditions: small-molecule microarray binding, higher = more signal;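 also: score merges 667 nm channel intensity with signal to noise over triplicate slides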
# [7] = tested on: Chordin-like protein 2 (CHRDL2); assay: CHRDL2 small-molecule binders, primary screen, biochemical, small-molecule microarray, 635 nm fluorescence (AID 1126); conditions: small-molecule microarray binding, fluorescence 635 nm; higher = more signal;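 also: printed compound slides probed with Chrdl2 protein at 4 µg/mL for 1 h at 4 C; score merges 667 nm emission intensity with signal to noise over three replicate slides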
# [8] = target: Concanavalin-A (Canavalia ensiformis) (UniProt P02866); assay: ConA small-molecule binders, primary screen, artefact control for SMM control protein annotation, biochemical, small-molecule microarray, Alexa647 label, 635 nm (AID 1127); conditions: ConA-A647 binding fluorescence, higher = more signal;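 also: z combines 667 nm emission intensity with signal-to-noise across three replicate slides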
# Concanavalin-A (Canavalia ensiformis), sequence (P02866 whole entry, looked up): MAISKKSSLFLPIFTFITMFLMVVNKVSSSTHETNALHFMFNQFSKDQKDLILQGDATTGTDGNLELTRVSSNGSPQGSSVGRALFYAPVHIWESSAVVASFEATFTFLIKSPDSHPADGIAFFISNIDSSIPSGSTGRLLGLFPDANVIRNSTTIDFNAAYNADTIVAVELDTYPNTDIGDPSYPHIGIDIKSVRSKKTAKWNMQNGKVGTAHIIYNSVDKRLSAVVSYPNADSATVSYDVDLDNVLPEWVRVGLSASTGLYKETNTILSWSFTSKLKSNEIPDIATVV
Compound,composite z-score (Albumin (Bos taurus)),composite Z-score [1],composite z-score [2],composite z-score [3],composite z-score [4],composite z-score [5],composite z-score [6],composite z-score (Sam68 (KHDRBS1)),composite z-score [7],composite z-score [8]
CCOC(=O)[C@H](CC(C)C)NC(=O)CCC1CC(OC(=O)NCc2cccc3ccccc23)CC2(CCCC(COC(=O)NCc3ccccc3)O2)O1 (stereo not given in full),-0.294,-0.19 (inactive),-0.155,-0.152,-0.3,0.043,-0.384,-0.903,-0.139,-0.68
COC(=O)[C@@]1(Cc2ccccc2)[C@H]2c3cc(C(=O)N(C)C)n(C[C@H](O)CO)c3C[C@H]2CN1C(=O)c1ccccc1,0.4 and 1.14,-0.506 (inactive) and -0.574 (inactive),0.0208 and 0.52,0.0538 and 0.261,0.897 and 0.841,3.13 and 1.27,0.562 and 0.966,-0.278 and -0.421,-0.138 and -0.519,-0.148 and -0.0788
C=CC[C@@H](O)c1ccc(O)c2ccccc12,-0.0028 and -0.264,1.21 (inactive) and -0.181 (inactive),0.347 and 0.0296,-0.0523 and -0.153,0.524 and 0.379,1.18 and 1.3,0.207 and -0.0872,1.04 and 1.08,1.38 and 1.23,0.89 and 0.565
C=C[C@H](OC)[C@@H](O)c1ccc(O)c(F)c1,0.0861 and -0.58,-0.244 (inactive) and 0.209 (inactive),-0.592 and -0.454,-0.239 and -0.225,0.274 and -0.771,-0.541 and -0.37,-0.474 and -0.637,-1.1 and -1.43,-2.38 and -1.91,-1.97 and -1.23
CCCC[C@@H]1CN2[C@@H](CC[C@@H](C)[C@@H]2c2ccc(Br)cc2)C(=O)O1,0.604 and 0.712,0.548 (inactive) and 0.14 (inactive),0.0293 and -0.0219,-0.104 and -0.164,0.284 and 0.282,1.22 and 0.595,-0.0028 and 0.498,1.1 and 0.929,0.306 and 0.0739,0.402 and 0.987
C=C(C)C(=O)OC[C@@H]1CN2[C@@H](CC[C@@H](C)[C@@H]2c2ccc(Br)cc2)C(=O)O1,0.635,-0.0665 (inactive),-0.127,-0.153,0.195,0.774,0.937,1.16,0.426,0.363
CCOC(=O)c1ccc(NC(=O)O[C@H]2[C@H](OC(=O)Nc3ccccc3)[C@H](OC(=O)Nc3ccccc3)[C@@H](OC)O[C@@H]2CO)cc1,0.783 and 0.754,1.13 (inactive) and 0.14 (inactive),0.583 and 0.228,0.121 and -0.0858,0.46 and 0.771,2.66 and 2.3,0.708 and 1.11,1.31 and 1.3,0.292 and 0.142,1.19 and 1.15
